According to PubChem BioAssay AID977628 (Broad Institute, 2014):
Fewer than 10 of roughly 1,900 compounds were called active. About 20% were inconclusive and are not listed.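 Rule for the calls: active = compound lowering the normal-ribosome reporter at least twice as much as the humanized-ribosome reporter, growth loss under a set limit; inconclusive = no clear call, values can overlap the other calls; inactive = the rest.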 These entries were drawn from the full list.

Experiment: E. coli growth inhibition, wild-type GFP versus h24 humanized RFP strain, dose response, h24 mutant RFP vs wild-type GFP, cherry-pick (AID 977628)
Details: E. coli WT GFP strain growth, fluorescence, 24 h; series mostly up to 50 µM; activity change, negative = inhibition: at the top concentration

Activity change, negative = inhibition, inactive:
CCn1c(NC(=O)c2nn(C)cc2Br)nc2ccccc21 -2.68
Cc1ccc(C(=O)NCC(=O)OCC(=O)Nc2cccc(S(=O)(=O)N3CCCC3)c2)cc1C -14.5
O=C(NCCc1ccccc1)c1cccc(NC(=O)c2ccccc2)c1 -14
CNC(=O)c1ccsc1NC(=O)c1ccc(S(=O)(=O)N2CCc3ccccc32)cc1 -16.9
O=C(N[C@@H](Cc1ccccc1)C(=O)OCc1ccccc1)c1nc[nH]c1C(=O)NC1CCNCC1 -13.3
COc1ccccc1N1CCN(Cc2ccc(OC)c3ccccc23)CC1 -11.9
Cc1n[nH]c(C)c1S(=O)(=O)N1CCCC(C(=O)Nc2ccc(Br)cc2)C1 (stereo not drawn) -11.2
COc1ccccc1CC(=O)NCCc1c[nH]c2ccccc12 -8.31
CC(=O)Nc1ccc(CNc2nc(NCCN(C)C)nc3cc(-c4ccccc4)sc23)cc1 3.84
CC1CCCC(NC(=O)COC(=O)[C@@H]2CC(O)CN2S(=O)(=O)c2ccc3c(c2)OCCO3)C1C (stereo partly drawn) -10.7
CCc1cc2cc(OC)ccc2nc1SCC(=O)Nc1cc(OC)c(OC)cc1C(=O)O -9.76
Cc1ccc2c(N)c(C(=O)c3ccccc3)sc2n1 -5.41
COc1ccc(C2=NN(C(=O)c3cccnc3)C(c3ccccc3)C2)cc1 (stereo not drawn) -5.27
Cc1ccc(-c2c[n+](CC(=O)Nc3ccccc3)c3n2CCC3)cc1 -6.55
Cc1ccc(OCCCC(=O)NC(C)c2ccccc2)c(C)c1 (stereo not drawn) -8.4
O=C(NCc1ccc2c(c1)OCO2)c1sccc1Br -4.39
Cc1cccc(NC(=O)c2nc(S(=O)(=O)Cc3ccccc3)ncc2Cl)c1 6.25
Cn1cc(CCC(=O)NCc2ccc3c(c2)OCO3)c2ccccc21 -5.07
Cc1ccc(S(=O)(=O)NC(C)C(=O)NCc2ccc(Cl)cc2)cc1 (stereo not drawn) -9.27
CCc1c(N=O)c(-c2ccccc2)n(O)[n+]1[O-] -8.37
COc1ccc2c(c1)c1ncn(Cc3ccccn3)c(=O)c1n2C -10.3
O=C(c1cccc(F)c1)N1CCN(c2ccc([N+](=O)[O-])c3cccnc23)CC1 -8.81
C[C@@H]1CN([C@@H](C)CO)C(=O)c2cc(NS(=O)(=O)c3ccccc3)ccc2O[C@@H]1CN(C)Cc1ccc(C(=O)Nc2ccccc2N)cc1 1.48
